Experimental data: PubChem BioAssay (NCATS)
Records with an inconclusive call do not appear. Calls of active or inactive are those of the source. Unless noted, calls come from the whole dose curve; as a rule, active = well fitted inhibition curve with a large enough effect; inconclusive = small, poorly fitted or top-dose-only effect; inactive = flat fitted curve, though single readings scatter.

Key:
[1] = AP1 Signaling Pathway (AID 357; active = well fitted curve in either direction with a large enough effect, not every such curve was filed as active; note: % is set by controls: 0 for no effect and ±100 for the full control effect)
Procedure, shortened: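 ME-180 cells with beta-lactamase reporter under AP-1 response element, stimulated with EC50 EGF; compounds tested in titration series, 5 h at 37 °C. CCF4 substrate added 2.5 h at room temperature; 460/530 nm emission ratio gave %activity and AC50.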

[2] = target: Cytochrome P450 1A2 (Homo sapiens) (UniProt P05177); assay: p450-cyp1a2 (AID 410; calls by dose curve; note: potency is the fitted concentration of half-maximal effect;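 for activity change, negative = inhibition: -100% = full effect of reference inhibitor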)
Cytochrome P450 1A2 (Homo sapiens), sequence (P05177 whole entry, looked up): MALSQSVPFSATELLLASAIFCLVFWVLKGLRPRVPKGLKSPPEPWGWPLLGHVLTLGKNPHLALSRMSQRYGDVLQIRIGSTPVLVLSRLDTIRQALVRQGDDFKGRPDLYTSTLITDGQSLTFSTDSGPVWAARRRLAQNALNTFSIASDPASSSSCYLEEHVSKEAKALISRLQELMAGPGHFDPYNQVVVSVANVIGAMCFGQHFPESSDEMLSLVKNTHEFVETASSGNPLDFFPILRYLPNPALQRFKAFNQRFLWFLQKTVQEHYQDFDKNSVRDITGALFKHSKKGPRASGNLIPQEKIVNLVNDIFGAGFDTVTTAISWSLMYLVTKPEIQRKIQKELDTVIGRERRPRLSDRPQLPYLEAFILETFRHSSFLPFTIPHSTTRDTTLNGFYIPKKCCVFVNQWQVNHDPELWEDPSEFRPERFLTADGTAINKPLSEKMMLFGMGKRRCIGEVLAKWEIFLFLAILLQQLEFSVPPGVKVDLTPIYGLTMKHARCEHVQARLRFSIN
Procedure, shortened: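 Inhibition was calculated relative to 57 uM furafylline (full inhibition). The reaction used human CYP1A2 at 20nM with Luciferin-ME at its Km, 100uM, driven by an NADPH-regenerating system for 60 min at room temperature.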

[3] = NFAT Signaling Pathway (AID 444; active = well fitted curve in either direction with a large enough effect, not every such curve was filed as active;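 note: carbachol stimulus at about its EC50 of 1 µM final; % is set by controls: 0 for no effect and ±100 for the full control effect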); settings: Jurkat NFAT-bla M1, carbachol, beta-lactamase ratio, 5 h; at 17.2 µM (top of the series) unless noted
Procedure, shortened: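 Read-out: CCF4 FRET ratio (460 nm/530 nm) after 1 h RT dye loading, used for %activity and AC50 from titration series. Cells: Jurkat NFAT-β-lactamase/M1 line, treated with compound plus 1 uM carbachol for 5 h, 37 °C.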

[4] = Stat Signaling Pathway (AID 446; active = well fitted curve in either direction with a large enough effect, not every such curve was filed as active;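 note: ME-180 cervical cancer cells given 40 pM IL-6 alongside compound; SIE-controlled beta-lactamase reporter measured as 460/530 nm FRET emission ratio; % is set by controls: 0 for no effect and ±100 for the full control effect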)
Procedure, shortened: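 ME-180 cells carrying a SIE-driven beta-lactamase reporter are stimulated with 40 pM IL-6 for 5 h at 37C in the presence of compound. The 460/530 nm FRET substrate ratio is read after 2.5 h at RT. Data are normalised to 300 pM IL-6 and to 125 nM JAK inhibitor controls.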

[5] = target: Glucocorticoid receptor (Homo sapiens) (UniProt P04150); assay: GR-GFP Redistribution (AID 450;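 active = compounds whose dose series gives a full or clear partial fitted curve of increased nuclear translocation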; note: potency is the fitted concentration of half-maximal effect); settings: U2OS GR-GFP nuclear translocation, laser cytometry, 2 h
Glucocorticoid receptor (Homo sapiens), sequence (P04150 whole entry, looked up, the tested form may be a part): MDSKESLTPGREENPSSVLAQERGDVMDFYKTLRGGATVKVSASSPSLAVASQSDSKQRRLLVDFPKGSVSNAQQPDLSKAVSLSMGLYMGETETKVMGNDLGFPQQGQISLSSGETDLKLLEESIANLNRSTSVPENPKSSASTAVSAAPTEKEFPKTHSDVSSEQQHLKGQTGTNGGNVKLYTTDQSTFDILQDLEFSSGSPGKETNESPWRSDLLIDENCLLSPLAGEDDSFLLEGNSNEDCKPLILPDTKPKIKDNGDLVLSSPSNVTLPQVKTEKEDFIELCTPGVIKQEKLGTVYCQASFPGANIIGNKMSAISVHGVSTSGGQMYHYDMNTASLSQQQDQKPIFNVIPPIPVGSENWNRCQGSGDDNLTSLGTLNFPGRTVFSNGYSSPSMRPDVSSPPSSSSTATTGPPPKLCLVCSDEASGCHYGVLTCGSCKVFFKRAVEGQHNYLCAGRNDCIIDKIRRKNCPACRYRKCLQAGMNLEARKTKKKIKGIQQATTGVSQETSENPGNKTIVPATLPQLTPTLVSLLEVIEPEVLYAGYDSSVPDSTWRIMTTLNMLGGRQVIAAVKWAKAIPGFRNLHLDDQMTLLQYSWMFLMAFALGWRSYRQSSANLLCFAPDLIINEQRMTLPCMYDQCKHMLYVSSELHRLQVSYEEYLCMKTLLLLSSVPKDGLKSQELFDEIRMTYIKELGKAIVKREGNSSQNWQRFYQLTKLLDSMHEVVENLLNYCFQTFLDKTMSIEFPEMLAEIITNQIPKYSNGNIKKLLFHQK

[6] = target: Glucocorticoid receptor (Homo sapiens) (UniProt P04150); assay: GR-EFC Redistribution (AID 451; calls by dose curve; note: potency is the fitted concentration of half-maximal effect); settings: CHO-K1 GR-EFC translocation, beta-gal luminescence, 2 h
Procedure, shortened: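 Translocation of GR-ED fusion to nuclear EA restores b-gal, read by luminescence after 1 h room-temperature detection. Engineered CHO-K1 biosensor cells, 1,000/well, exposed 2 h at 37 C to titrations up to 46 uM final.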

[7] = target: Mitogen-activated protein kinase 10 (Mus musculus) (UniProt Q61831); assay: JNK3 AlphaScreen Assay (AID 530; active = well fitted curve in either direction with a large enough effect, not every such curve was filed as active;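 note: kinase came from lysate of stimulated human HepG2 cells; signal reports phosphorylation of biotinylated GST-cJun 1-79 at Ser73 with 10 µM ATP; % is set by controls: 0 for no effect and ±100 for the full control effect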)
Procedure, shortened: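 Room-temperature AlphaScreen kinase assay; pre-activated HepG2 lysate as JNK3 source, biotin-GST-cJun(1-79) substrate, 10 uM ATP, compound 15 min preincubation.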

[8] = target: 3',5'-cyclic-AMP phosphodiesterase 4B (Homo sapiens) (UniProt Q07343); assay: qHTS Assay for Inhibitors of PDE-IV (AID 607; active = well fitted activation curve with a large enough effect in the main read-out, with a control signal flat, not every such curve was filed as active; note: % of control where 0% means no effect)
3',5'-cyclic-AMP phosphodiesterase 4B (Homo sapiens), sequence (Q07343 whole entry, looked up): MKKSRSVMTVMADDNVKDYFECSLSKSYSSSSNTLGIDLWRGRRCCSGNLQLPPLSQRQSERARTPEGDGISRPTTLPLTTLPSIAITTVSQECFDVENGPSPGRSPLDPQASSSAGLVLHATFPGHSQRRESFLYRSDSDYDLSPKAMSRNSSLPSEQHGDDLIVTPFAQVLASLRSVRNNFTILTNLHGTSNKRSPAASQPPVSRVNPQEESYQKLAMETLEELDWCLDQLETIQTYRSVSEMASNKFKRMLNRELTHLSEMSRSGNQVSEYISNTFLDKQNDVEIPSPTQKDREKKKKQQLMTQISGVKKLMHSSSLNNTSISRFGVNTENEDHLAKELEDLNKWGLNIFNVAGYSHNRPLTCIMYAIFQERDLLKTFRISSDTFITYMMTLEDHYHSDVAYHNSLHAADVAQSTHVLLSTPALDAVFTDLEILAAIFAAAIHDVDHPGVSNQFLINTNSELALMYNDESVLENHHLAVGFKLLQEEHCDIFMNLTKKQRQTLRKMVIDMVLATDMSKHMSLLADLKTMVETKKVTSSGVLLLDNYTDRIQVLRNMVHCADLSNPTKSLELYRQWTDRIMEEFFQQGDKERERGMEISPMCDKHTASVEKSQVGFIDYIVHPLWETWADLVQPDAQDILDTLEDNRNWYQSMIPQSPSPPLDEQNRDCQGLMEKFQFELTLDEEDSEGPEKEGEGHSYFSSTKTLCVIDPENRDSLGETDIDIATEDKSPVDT
Procedure, shortened: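 HEK293 ACTOne cells with CNG channel (1000/well), endogenous PDE4; membrane potential dye, compounds up to 22.9 uM final. Fluorescence Ex 535/Em 590; RO 20-1724 (100 uM final) as reference.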

[9] = qHTS Assay for Lipid Storage Modulators (AID 1519; calls by dose curve); settings: Drosophila S3 cells, BODIPY lipid droplet/cell ratio, laser cytometry, cells loaded with oleic acid
Procedure, shortened: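 Cells seeded at 5,000 per well were treated with compounds over a concentration series and loaded with oleic acid (400 uM, as added). Lipid droplet fluorescence (488 nm excitation, 500-530 nm channel) was read by laser-scanning cytometry and normalized to 20 uM Triacsin C.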

[10] = target: Luciferin 4-monooxygenase (Photinus pyralis) (UniProt P08659); assay: Biochemical firefly luciferase enzyme assay for NPC (AID 624030);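 note: purified P. pyralis luciferase at 10 nM with luciferin and ATP substrate; 0% = DMSO and -100% = full luciferase inhibition by PTC124 control; nearly all actives have a fitted effect of over 70% in size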
Luciferin 4-monooxygenase (Photinus pyralis), sequence (P08659 whole entry, looked up): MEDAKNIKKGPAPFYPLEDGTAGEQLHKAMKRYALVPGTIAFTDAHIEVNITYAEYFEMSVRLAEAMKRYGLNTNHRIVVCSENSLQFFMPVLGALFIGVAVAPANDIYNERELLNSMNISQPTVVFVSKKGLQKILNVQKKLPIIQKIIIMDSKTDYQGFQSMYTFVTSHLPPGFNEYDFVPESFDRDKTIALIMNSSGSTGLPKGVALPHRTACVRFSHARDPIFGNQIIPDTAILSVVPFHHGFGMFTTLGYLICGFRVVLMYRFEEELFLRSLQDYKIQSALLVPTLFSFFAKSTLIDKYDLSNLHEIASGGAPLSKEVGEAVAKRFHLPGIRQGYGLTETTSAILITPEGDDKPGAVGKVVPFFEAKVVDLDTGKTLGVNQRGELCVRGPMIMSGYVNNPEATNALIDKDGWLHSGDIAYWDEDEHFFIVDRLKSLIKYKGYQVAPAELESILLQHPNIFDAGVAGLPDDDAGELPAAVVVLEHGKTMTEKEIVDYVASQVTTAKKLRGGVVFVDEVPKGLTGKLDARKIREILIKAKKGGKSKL
Procedure, shortened: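 Direct inhibition of firefly luciferase enzyme (10 nM final, 50 mM Tris Acetate) assessed by luminescence within 5 minutes. Percent activity scaled between DMSO and PTC124 positive control, with concentration-effect curves classified by fit quality and response.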

C2A = assay: qHTS profiling for inhibitors of Plasmodium falciparum proliferation (AID 504749);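 note: 0% = DMSO vehicle and full inhibition = artemisinin control; nearly all actives have a fitted effect of over 60% in size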; settings: P. falciparum in erythrocytes, SYBR Green DNA, 72 h; series mostly up to 12.8 µM
Procedure, shortened: (§1)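 Three-day growth assay of blood-stage parasites in erythrocytes (0.3% parasitemia, 2.5% hematocrit) at 37 C, 5% CO2, quantified by SYBR Green DNA staining after overnight detergent lysis.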

CP217 = assay: as above; settings: P. falciparum in erythrocytes, SYBR Green DNA, 72 h; series mostly up to 12.8 µM
Procedure, shortened: as §1

CP238 = assay: as above; settings: P. falciparum in erythrocytes, SYBR Green DNA, 72 h; series mostly up to 12.8 µM
Procedure, shortened: as §1

CP250 = assay: as above; settings: P. falciparum in erythrocytes, SYBR Green DNA, 72 h; series mostly up to 12.8 µM
Procedure, shortened: as §1

FAB9 = assay: as above; settings: P. falciparum in erythrocytes, SYBR Green DNA, 72 h; series mostly up to 12.8 µM
Procedure, shortened: as §1

JCK = assay: as above; settings: P. falciparum in erythrocytes, SYBR Green DNA, 72 h; series mostly up to 12.8 µM
Procedure, shortened: as §1

PC49 = assay: as above; settings: P. falciparum in erythrocytes, SYBR Green DNA, 72 h; series mostly up to 12.8 µM
Procedure, shortened: as §1

[11] = target: Ubiquitin carboxyl-terminal hydrolase 1 (Homo sapiens) (UniProt O94782); assay: Inhibitors of USP1/UAF1: Pilot qHTS (AID 504865);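 note: rhodamine fluorescence freed from ubiquitin-rhodamine substrate followed over time; top concentration of the series differs between compounds; % is set by controls: 0 for no effect and ±100 for the full control effect; nearly all actives have a fitted effect of over 35% in size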
Ubiquitin carboxyl-terminal hydrolase 1 (Homo sapiens), sequence (O94782 whole entry, looked up): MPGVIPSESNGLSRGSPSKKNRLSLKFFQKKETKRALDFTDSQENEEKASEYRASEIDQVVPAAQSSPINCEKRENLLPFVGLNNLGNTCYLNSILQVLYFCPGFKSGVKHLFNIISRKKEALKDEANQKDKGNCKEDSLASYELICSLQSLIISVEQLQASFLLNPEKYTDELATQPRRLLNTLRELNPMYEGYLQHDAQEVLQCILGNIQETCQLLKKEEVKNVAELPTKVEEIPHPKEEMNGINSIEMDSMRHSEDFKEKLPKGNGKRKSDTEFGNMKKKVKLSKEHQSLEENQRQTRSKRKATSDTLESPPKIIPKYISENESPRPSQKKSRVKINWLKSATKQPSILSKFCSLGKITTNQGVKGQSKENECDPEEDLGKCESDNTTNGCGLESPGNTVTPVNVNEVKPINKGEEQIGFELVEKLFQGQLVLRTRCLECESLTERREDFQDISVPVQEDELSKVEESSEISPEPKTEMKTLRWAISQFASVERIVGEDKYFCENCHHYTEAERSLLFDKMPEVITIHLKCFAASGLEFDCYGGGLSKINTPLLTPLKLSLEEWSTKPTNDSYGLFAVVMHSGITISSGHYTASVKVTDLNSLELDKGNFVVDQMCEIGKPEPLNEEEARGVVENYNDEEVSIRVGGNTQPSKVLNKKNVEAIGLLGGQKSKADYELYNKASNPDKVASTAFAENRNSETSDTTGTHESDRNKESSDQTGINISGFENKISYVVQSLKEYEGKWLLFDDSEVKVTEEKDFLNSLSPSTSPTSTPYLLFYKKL
Procedure, shortened: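 USP1/UAF1 complex (1nM) preincubated with compound 15 min at room temperature, then Ub-Rho substrate (150nM final) added. Fluorescence read kinetically at 480/540 nm, 6 reads every 60 seconds. Buffer: 50mM HEPES pH 7.8, 0.5mM EDTA, 0.1 mg/ml BSA, 1mM TCEP, 0.01% Tween-20.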

SC27B = assay: qHTS profiling for inhibitors of Plasmodium falciparum proliferation (AID 504749);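 note: 0% = DMSO vehicle and full inhibition = artemisinin control; nearly all actives have a fitted effect of over 60% in size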; settings: P. falciparum in erythrocytes, SYBR Green DNA, 72 h; series mostly up to 12.8 µM
Procedure, shortened: as §1

[12] = as above; settings: P. falciparum in erythrocytes, SYBR Green DNA, 72 h, at 12.8 µM (top of the series)
Procedure, shortened: as §1

[13] = measured here: cell count channel max response
[14] = measured here: lipid channel max response

COC(=O)C1=C(C)NC(C)=C(C(=O)OC(C)C)[C@H]1c1cccc2nonc12
active: Potency [2] 12.6 µM
-21.2%: max response [9, 13]
-22.3%: max response [9, 14]
inactive: outcome [1] | activity change, negative = inhibition [3] -22.3% | outcome [4] | Potency [5] > 20.6 µM | Potency [6] > 20.6 µM | Potency [7] | outcome [8] | activity change, negative = inhibition ([9]; at 25.7 µM (top of the series)) -0.0066% | Potency [10] | Potency (C2A) | Potency (CP217) | Potency (CP238) | Potency (CP250) | Potency (FAB9) | Potency (JCK) | Potency (PC49)

O=C1O[C@H](CN2CCOCC2)CN1/N=C\c1ccc([N+](=O)[O-])o1
-19.2%: max response [9, 13]
-26.5%: max response [9, 14]
inactive: outcome [1] | Potency [2] | activity change, negative = inhibition [3] -16.1% | outcome [4] | Potency [5] > 20.6 µM | Potency [6] > 20.6 µM | Potency [7] | outcome [8] | activity change, negative = inhibition ([9]; at 25.7 µM (top of the series)) -9.12% | Potency [11] | Potency [10] | Potency (C2A) | Potency (CP217) | Potency (CP238) | Potency (CP250) | Potency (FAB9) | Potency (JCK) | Potency (SC27B)

C[C@H](Oc1ccccc1)C(=O)N[C@@H]1C(=O)N2[C@@H]1SC(C)(C)[C@@H]2C(=O)O
inactive: outcome [1] | Potency [2] | activity change, negative = inhibition [3] -0.496% | outcome [4] | Potency [5] > 20.6 µM | Potency [6] > 20.6 µM | Potency [7] | outcome [8] | activity change, negative = inhibition ([9]; at 25.7 µM (top of the series)) -0.821% | Potency [11] | Potency [10] | activity, negative = inhibition ([12]; parasite line A) 9.22% | activity, negative = inhibition ([12]; parasite line B) 2.55% | Potency (C2A) | Potency (CP217) | Potency (CP238) | Potency (CP250) | Potency (FAB9) | Potency (JCK) | Potency (PC49) | Potency (SC27B)
-5.3%: max response [9, 13]
-3.26%: max response [9, 14]

NC(=O)N[C@H]1NC(=O)NC1=O
21.8%: max response [9, 13]
inactive: outcome [1] | Potency [2] | activity change, negative = inhibition [3] -6.77% | outcome [4] | Potency [5] > 20.6 µM | Potency [6] > 20.6 µM | outcome [8] | activity change, negative = inhibition ([9]; at 25.7 µM (top of the series)) -0.627% | Potency [10] | activity, negative = inhibition ([12]; parasite line A) 2.27% | activity, negative = inhibition ([12]; parasite line B) 16.7% | Potency (C2A) | Potency (CP217) | Potency (CP238) | Potency (CP250) | Potency (FAB9) | Potency (JCK) | Potency (PC49) | Potency (SC27B)
17.1%: max response [9, 14]

C[C@]1(OC(=O)/C=C\c2ccccc2)C[C@@H](O)[C@@]2(O)C=CO[C@@H](O[C@H]3O[C@@H](CO)[C@@H](O)[C@@H](O)[C@@H]3O)[C@H]21
inactive: outcome [1] | Potency [2] | activity change, negative = inhibition [3] -11% | outcome [4] | Potency [5] > 20.6 µM | Potency [6] > 20.6 µM | Potency [7] | outcome [8] | activity change, negative = inhibition ([9]; at 25.7 µM (top of the series)) -2.22% | Potency [11]
-17.4%: max response [9, 14]
-15.8%: max response [9, 13]

Cc1ccccc1N1C(=O)c2cc(S(N)(=O)=O)c(Cl)cc2N[C@H]1C
-3.14%: max response [9, 13]
inactive: outcome [1] | Potency [2] | activity change, negative = inhibition [3] 1.02% | outcome [4] | Potency [5] > 20.6 µM | Potency [6] > 20.6 µM | Potency [7] | outcome [8] | activity change, negative = inhibition ([9]; at 25.7 µM (top of the series)) 0.988% | Potency [11]
-3.66%: max response [9, 14]

CC(C)(N=NC(C)(C)C(=N)N)C(=N)N
inactive: outcome [1] | Potency [2] | activity change, negative = inhibition [3] 3.21% [at 7.69 µM] | outcome [4] | Potency [5] > 46 µM | Potency [6] > 9.22 µM | Potency [7] | outcome [8] | activity change, negative = inhibition ([9]; at 57.5 µM (top of the series)) 6.18% | Potency [11]
-8.52%: max response [9, 13]
0.846%: max response [9, 14]

C[C@@H]1Cc2ccccc2N1NC(=O)c1ccc(Cl)c(S(N)=O)c1 (stereo partly specified)
7.13%: max response [9, 14]
inactive: outcome [1] | Potency [2] | activity change, negative = inhibition [3] 6.1% | outcome [4] | Potency [7] | outcome [8] | activity change, negative = inhibition ([9]; at 25.7 µM (top of the series)) -0.666% | Potency [11] | Potency [10] | activity, negative = inhibition ([12]; parasite line A) 15.9% | activity, negative = inhibition ([12]; parasite line B) 17.7% | Potency (C2A) | Potency (CP217) | Potency (CP238) | Potency (CP250) | Potency (FAB9) | Potency (JCK) | Potency (PC49) | Potency (SC27B)
8.03%: max response [9, 13]

CC[C@H](CO)NCCN[C@@H](CC)CO
4.79%: max response [9, 13]
4.52%: max response [9, 14]
inactive: outcome [1] | Potency [2] | activity change, negative = inhibition [3] -11.9% | outcome [4] | Potency [7] | outcome [8] | activity change, negative = inhibition ([9]; at 25.7 µM (top of the series)) -0.966% | Potency [11] | Potency [10] | activity, negative = inhibition ([12]; parasite line A) -3.07% | activity, negative = inhibition ([12]; parasite line B) 5.7% | Potency (C2A) | Potency (CP217) | Potency (CP238) | Potency (CP250) | Potency (FAB9) | Potency (JCK) | Potency (PC49) | Potency (SC27B)

C[C@@H]1O[C@H](O[C@@H]2[C@@H](Oc3cc(O)c4c(c3)O[C@H](c3ccc(O)cc3)CC4=O)O[C@@H](CO)[C@@H](O)[C@H]2O)[C@@H](O)[C@H](O)[C@@H]1O
-4.7%: max response [9, 13]
-6.11%: max response [9, 14]
inactive: outcome [1] | Potency [2] | activity change, negative = inhibition [3] -5.97% | outcome [4] | Potency [6] > 20.6 µM | Potency [7] | outcome [8] | activity change, negative = inhibition ([9]; at 25.7 µM (top of the series)) -1.64%

CO[C@H]1C=CO[C@]2(C)Oc3c(C)c(O)c4c(O)c(c5c(c4c3C2=O)NC2(CCN(CC(C)C)CC2)N=5)=NC(=O)C(C)=CC=C[C@@H](C)[C@@H](O)[C@@H](C)[C@@H](O)[C@@H](C)[C@@H](OC(C)=O)[C@@H]1C
-1.31%: max response [9, 14]
-3.75%: max response [9, 13]
inactive: outcome [1] | Potency [2] | activity change, negative = inhibition [3] -15% | outcome [4] | Potency [5] > 20.6 µM | Potency [6] > 20.6 µM | outcome [8] | activity change, negative = inhibition ([9]; at 25.7 µM (top of the series)) -0.285%
